Assay results published in PubChem BioAssay (Tox21).
Records with an inconclusive call do not appear. Activity calls are given as the source filed them. Unless noted, the call rests on the fitted dose curve; in most records, active means well fitted curve in the direction sought with a large enough effect in the repeat runs; inconclusive means weak or mixed curves; inactive means no such curve, though single readings can be large; an effect the other way counts as inactive or inconclusive.

How the values were obtained:
[1] = qHTS assay for small molecule agonists of the p53 signaling pathway (AID 651631; calls by dose curve; further: nearly all actives have a fitted effect of over 15% in size)
Summary of the method: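 HCT-116 p53RE-bla reporter line, 16 h compound treatment at 37 °C, then fluorescence after 2 h with B/G FRET substrate.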

[2] = qHTS assay for small molecule agonists of the p53 signaling pathway - cell viability (AID 651633; calls by dose curve;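 further: p53RE-bla HCT reporter cells with a stable beta-lactamase p53 reporter; series mostly up to about 83 µM; nearly all actives have a fitted effect of over 30% in size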)
Summary of the method: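 p53RE-bla cells, seeded at 4,000 per well and rested 5 h at 37 C/5% CO2, received compounds in DMSO for 16 h at 37 C. CellTiter-Glo was then added, and luminescence was read after 30 min at room temperature to gauge cytotoxicity.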

[3] = qHTS assay for small molecules that induce genotoxicity in human embryonic kidney cells expressing luciferase-tagged ATAD5 - cell viability (AID 651634; calls by dose curve; further: nearly all actives have a fitted effect of over 25% in size)
Summary of the method: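 Cytotoxicity counter-readout: after 15.5 hr compound treatment at 37C, live-cell protease activity in ATAD5-luciferase HEK293T cells measured by CellTiter-Fluor fluorescence, 30 min development at 37C.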

[4] = qHTS assay for small molecule disruptors of the mitochondrial membrane potential - cell viability (AID 720634; calls by dose curve;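 further: human HepG2 liver cancer cells; series mostly up to about 83 µM; nearly all actives have a fitted effect of over 20% in size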)
Summary of the method: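 Cytotoxicity was quantified from ATP content by CellTiter-Glo luminescence in the same wells as the MMP dye read-out. HepG2 (2,000 cells/well) were plated overnight and exposed to compounds for 1 hr at 37 C.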

[5] = qHTS assay for small molecule disruptors of the mitochondrial membrane potential (AID 720635)
Summary of the method: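 HepG2 cells (2,000/well) attached overnight at 37C, then took compound for 1 hr at 37C, 5% CO2. Mito-MPS dye was added for 30 min; fluorescence was read at 490/535 nm (monomers) and 540/590 nm (aggregates).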

[6] = qHTS assay to test for compound auto fluorescence at 590 nm (red) in HepG2 cells (AID 720674)
Summary of the method: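 Intrinsic compound fluorescence in the red window (Ex/Em 540/590 nm) is measured in attached HepG2 cells exposed for 1 hr, DMSO vehicle as baseline, benchmarked to Rose Bengal sodium.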

[7] = qHTS assay to test for compound auto fluorescence at 535 nm (green) in HepG2 cells (AID 720675)
[8] = qHTS assay to test for compound auto fluorescence at 460 nm (blue) in HEK293 cells (AID 720678)
Summary of the method: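 Auto fluorescence in the blue band was quantified as triamterene equivalency. HEK293 cells were seeded at 2,000/well, dosed after a 4-5 hr attachment, and kept overnight at 37C before the 405/460 nm reading.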

[9] = qHTS assay to test for compound auto fluorescence at 590 nm (red) in HEK293 cells (AID 720679)
Summary of the method: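 Autofluorescence equivalency to Rose Bengal sodium, 540/590nm, in HEK293 cells exposed overnight to 23 nL compound per well.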

[10] = qHTS assay to test for compound auto fluorescence at 535 nm (green) in HEK293 cells (AID 720680)
[11] = qHTS assay to test for compound auto fluorescence at 460 nm (blue) in HEK293 cell free culture (AID 720681)
Summary of the method: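 Test compounds were pinned into cell-free culture medium (DMEM with 10% FBS) and fluorescence was read directly at Ex/Em 405/460 nm. Signals were expressed as fluorescence equivalents of triamterene, with DMSO vehicle as control.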

[12] = qHTS assay to test for compound auto fluorescence at 535 nm (green) in HEK293 cell free culture (AID 720682)
Summary of the method: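 Steps: dispense DMEM/10% FBS into empty wells; pin in compound or DMSO; measure fluorescence at 485/535 nm. Values are fluorescein equivalents.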

[13] = qHTS assay to test for compound auto fluorescence at 590 nm (red) in HEK293 cell free culture (AID 720683)
Summary of the method: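 Tox21 10K library compounds were pinned into cell-free DMEM with 10% FBS and fluorescence was read at excitation 540 nm. Activity is expressed as Rose Bengal sodium equivalency.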

[14] = qHTS assay to test for compound auto fluorescence at 590 nm (red) in HepG2 cell free culture (AID 720684)
Summary of the method: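 Ex 540 / Em 590 nm read of compound in cell-free MEM (10% FBS). Rose Bengal sodium reference.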

[15] = qHTS assay to test for compound auto fluorescence at 460 nm (blue) in HepG2 cell free culture (AID 720685)
Summary of the method: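 Cell-free plates of MEM plus 10% FBS received 23 nL compound or DMSO vehicle; blue-channel (405/460 nm) intensity scored against triamterene as reference fluorophore.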

[16] = qHTS assay to test for compound auto fluorescence at 535 nm (green) in HepG2 cell free culture (AID 720686)
[17] = qHTS assay to test for compound auto fluorescence at 460 nm (blue) in HepG2 cells (AID 720687)
Summary of the method: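 Cells (2,000/well in MEM with 10% FBS) attached overnight at 37 C, then were exposed to compound or DMSO for 1 hr at 37 C, 5% CO2. Fluorescence read at Ex/Em 405/460 nm, expressed as triamterene-equivalent signal.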

[18] = target: Glucocorticoid receptor (Homo sapiens) (UniProt P04150); experiment: qHTS assay to identify small molecule agonists of the glucocorticoid receptor (GR) signaling pathway (AID 720691; active means well fitted activation curve with a large enough effect in the signal ratio in the repeat runs, not every such curve was filed as active; the % refers to the signal ratio)
Chain of Glucocorticoid receptor (Homo sapiens) (P04150 whole entry, looked up): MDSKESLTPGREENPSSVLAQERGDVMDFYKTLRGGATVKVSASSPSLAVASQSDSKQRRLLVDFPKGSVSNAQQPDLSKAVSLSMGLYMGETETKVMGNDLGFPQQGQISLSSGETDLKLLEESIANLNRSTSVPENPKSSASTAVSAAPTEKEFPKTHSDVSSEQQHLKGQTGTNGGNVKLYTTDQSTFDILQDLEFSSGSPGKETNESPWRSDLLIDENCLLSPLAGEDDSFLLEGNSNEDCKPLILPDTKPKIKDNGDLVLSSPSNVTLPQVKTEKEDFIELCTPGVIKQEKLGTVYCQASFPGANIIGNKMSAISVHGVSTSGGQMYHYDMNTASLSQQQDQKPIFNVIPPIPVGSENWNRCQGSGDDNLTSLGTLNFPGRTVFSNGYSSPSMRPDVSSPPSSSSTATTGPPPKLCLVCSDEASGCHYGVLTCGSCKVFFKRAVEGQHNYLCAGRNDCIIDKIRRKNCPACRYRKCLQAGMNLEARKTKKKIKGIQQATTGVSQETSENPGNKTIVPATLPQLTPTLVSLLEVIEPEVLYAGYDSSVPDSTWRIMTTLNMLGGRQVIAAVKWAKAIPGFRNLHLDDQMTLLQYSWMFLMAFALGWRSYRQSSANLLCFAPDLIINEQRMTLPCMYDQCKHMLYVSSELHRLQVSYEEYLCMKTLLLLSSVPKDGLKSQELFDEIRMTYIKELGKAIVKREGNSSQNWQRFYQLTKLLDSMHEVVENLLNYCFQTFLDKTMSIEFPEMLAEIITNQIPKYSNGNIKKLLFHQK
Summary of the method: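 Agonist-mode qHTS in HeLa cells stably expressing a glucocorticoid-response-element beta-lactamase reporter. Fluorescence intensity read with FRET substrate (2 h, room temperature) after 18 h compound treatment at 37 C.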

[19] = target: Glucocorticoid receptor (Homo sapiens) (UniProt P04150); experiment: qHTS assay to identify small molecule antagonists of the glucocorticoid receptor (GR) signaling pathway (AID 720692; active means well fitted inhibition curve with a large enough effect in the signal ratio in the repeat runs, not every such curve was filed as active; the % refers to the signal ratio)
Summary of the method: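 Inhibition of dexamethasone-driven (5 nM final) beta-lactamase expression was measured in GRE-reporter HeLa cells over 18 h at 37C. Fluorescence was read after 2 h with the B/G FRET substrate at room temperature.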

[20] = qHTS assay for small molecules that induce genotoxicity in human embryonic kidney cells expressing luciferase-tagged ATAD5 (AID 651632); further: nearly all actives have a fitted effect of over 15% in size
Summary of the method: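 A rise in luciferase signal from ATAD5-tagged HEK293T cells marks genetic stress. Cells were exposed to compounds for 16 hr at 37C, 5% CO2, then luciferase was quantified after a 30 min room-temperature incubation with Amplite.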

Measured: Potency

CC1=C(C)C(=O)C(C(CCCCCC(=O)O)c2ccccc2)=C(C)C1=O (stereo unspecified)
not listed: [20]
inactive: all other assays above

CC/C=C/CCO
not listed: [5] | [19] | [20]
inactive: all other assays above

O=C1C=CCCC1
not listed: [14] | [18] | [19] | [20]
inactive: all other assays above

CC1(C)[C@@H]2CC[C@]3(C2)[C@@H]1C(=O)CCC3(C)C
not listed: [18] | [19] | [20]
inactive: all other assays above

C1CCN(CN2CCCCC2)CC1
not listed: [4] | [9] | [19] | [20]
inactive: all other assays above

Cc1ccccc1CCO
not listed: [4] | [5] | [15] | [18] | [19] | [20]
inactive: all other assays above

COc1ccc(C(=O)c2ccc(C)cc2)c(O)c1
not listed: [2] | [4] | [5] | [9] | [18] | [19]
inactive: all other assays above

S=c1[nH][nH]c(=S)s1
not listed: [5] | [20]
inactive: all other assays above
